Laboratory results reported in the supplement of paper PMC9135407.
Values joined by “and” are separate entries in the source; they are usually repeats but may differ in a detail not shown here. Identical values can stand only once. Counter-ions that a name gives are not always drawn. Among all 5,800 compounds or so, about 620 (11%) showed activity. The entries come from a sample that favours actives as a whole. Values without a mark were called inactive.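 How the source made its calls: active = score above a cut-off or among the top three wells of a plate; in these data no inactive exceeds 0.85.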

Test system: primary human hepatic stellate cells (donor 1)
Assay: scaled lipid accumulation score (0 = DMSO-like, 1 = nortriptyline-like); higher = stronger HSC inactivation (lipid re-accumulation), active = hit call of the paper
Conditions: 48 h
[1] = library stock concentration: 1 mM
[2] = library stock concentration: 10 mM
[3] = library stock concentration: 3.33 mM
[4] = library stock concentration: 6.4 mM

With `O=C(O)CCC/C=C\C[C@H]1C(=O)C=C[C@@H]1/C=C/[C@@H](O)COc1ccccc1` [16-phenoxy tetranor Prostaglandin A2] the “scaled lipid accumulation score” value [1] was ≤ 0.
In the case of `CCCCCCCCCCCCCCCC(=O)OC[C@H](COP(=O)([O-])OCC[N+](C)(C)C)OC(=O)CCCCCCCC(=O)O`, the “scaled lipid accumulation score” value [1] is reported as ≤ 0.
For `CC(C)(C)[C@]1(O)CCN2C[C@H]3c4ccccc4CCc4cccc(c43)[C@@H]2C1` [(+)-Butaclamol hydrochloride], the “scaled lipid accumulation score” value [2] was 0.672.
With `CC(C)(C)[C@]1(O)CCN2C[C@H]3c4ccccc4CCc4cccc(c43)[C@@H]2C1` the “scaled lipid accumulation score” value [2] was 0.691.
In the case of `CCCCC[C@H](O)/C=C/C=C\CCCCCCCC(=O)O`, the “scaled lipid accumulation score” value (library stock concentration: 100 uM) is reported as ≤ -0.021.
With `CCCCCC(=O)/C=C/[C@@H]1[C@@H](C/C=C\CCCC(=O)O)[C@@H](O)C[C@H]1O` [15-keto Prostaglandin F2.alpha.] the “scaled lipid accumulation score” value [1] was ≤ 0.
With `CCN(CC)CCCCN1c2ccccc2Oc2ccc(Cl)cc21` [Akt Inhibitor X] the “scaled lipid accumulation score” value [3] was 0.225.
`Clc1ccc2c(c1)C(N1CCNCC1)=Nc1ccccc1O2` was tested, and the “scaled lipid accumulation score” value [2] was 0.843.
For `CCN(CC)CCCCN1c2ccccc2Oc2ccc(Cl)cc21` [10-DEBC hydrochloride], the “scaled lipid accumulation score” value [2] was 0.5.
With `Clc1ccc2c(c1)C(N1CCNCC1)=Nc1ccccc1O2` [Amoxapine] [listing 1 of 4 here] the “scaled lipid accumulation score” value [4] was 0.886 (active).
For `Clc1ccc2c(c1)C(N1CCNCC1)=Nc1ccccc1O2` [Amoxapine] [listing 2 of 4 here], the “scaled lipid accumulation score” value [2] was 1.05 (active).
With `CC(=O)NNC(=O)N1Cc2ccccc2Oc2ccc(Cl)cc21` the “scaled lipid accumulation score” value [2] was ≤ 0 and ≤ -0.006.
In the case of `Clc1ccc2c(c1)C(N1CCNCC1)=Nc1ccccc1O2` [Amoxapine] [listing 3 of 4 here], the “scaled lipid accumulation score” value [4] is reported as 0.598.
In the case of `Clc1ccc2c(c1)C(N1CCNCC1)=Nc1ccccc1O2` [Amoxapine] [listing 4 of 4 here], the “scaled lipid accumulation score” value is reported as 0.863 (active).
`Nc1ncnc2c1ncn2[C@@H]1O[C@@H]2COP(=O)(O)O[C@H]2[C@H]1O` [Adenosine 3',5'-cyclic monophosphate] was tested, and the “scaled lipid accumulation score” value [2] was 0.281.
With `NC(C(=O)O)C(O)C(=O)O` (racemic) [DL-threo-beta-hydroxyaspartic acid] the “scaled lipid accumulation score” value [2] was ≤ -0.07.
In the case of `O=C[C@@H]1CCCN1C(=O)[C@@H]1CCCN1C(=O)OCc1ccccc1` [Z-prolyl-prolinal], the “scaled lipid accumulation score” value (library stock concentration: 15.1 mM) is reported as 0.107.
With `CO/N=C(\C(=O)N[C@@H]1C(=O)N2C(C(=O)O)=C(CSC(=O)c3ccco3)CS[C@H]12)c1csc(N)n1` the “scaled lipid accumulation score” value [2] was ≤ 0.
In the case of `CO/N=C(\C(=O)N[C@@H]1C(=O)N2C(C(=O)O)=C(CSC(=O)c3ccco3)CS[C@H]12)c1csc(N)n1` [Ceftiofur HCl], the “scaled lipid accumulation score” value [3] is reported as 0.015 and the “scaled lipid accumulation score” value [2] is reported as ≤ 0.
In the case of `CC[C@H]1OC(=O)[C@H](C)[C@@H](O[C@H]2C[C@@](C)(OC)[C@@H](O)[C@H](C)O2)[C@H](C)[C@@H](O[C@@H]2O[C@H](C)C[C@H](NC)[C@H]2O)[C@](C)(O)C[C@@H](C)CN(C)[C@H](C)[C@@H](O)[C@]1(C)O`, the “scaled lipid accumulation score” value [2] is reported as 0.363.
With `Cc1ccc2c(c1)C(=O)C1(O)CCN(c3ccccc3)C1=N2` (configuration not stated) [Blebbistatin] the “scaled lipid accumulation score” value (library stock concentration: 17.1 mM) was 0.072.
In the case of `Cc1ccc2c(c1)C(=O)C1(O)CCN(c3ccccc3)C1=N2` (configuration not stated), the “scaled lipid accumulation score” value [1] is reported as ≤ 0 and the “scaled lipid accumulation score” value [2] is reported as ≤ -0.006.
With `CCCCC[C@H](O)/C=C/[C@@H]1[C@@H](C/C=C\CCCCCC(=O)O)[C@@H](O)C[C@H]1O` [1a,1b-dihomo Prostaglandin F2.alpha.] the “scaled lipid accumulation score” value [1] was ≤ 0.
`CCCCC(C)(C)[C@H](O)/C=C/[C@H]1C=CC(=O)[C@@H]1CCCCCCC(=O)O` [16,16-dimethyl Prostaglandin A1] was tested, and the “scaled lipid accumulation score” value [1] was ≤ 0.
For `CCCCCCCC/C=C/CCCCCCCC(=O)O` [Elaidic Acid], the “scaled lipid accumulation score” value [1] was ≤ 0.
In the case of `Cl.C(=C\CCNC)(/c1c(cccc1)CC2)\c3c2cccc3` [Nortriptyline hydrochloride], the “scaled lipid accumulation score” value is reported as 1.13 (active).
With `C(=C/CCNC)(/c1c(cccc1)CC2)\c3c2cccc3` [Nortriptyline] the “scaled lipid accumulation score” value (library stock concentration: 7.6 mM) was 0.971 (active).
`CNCCC=C1c2ccccc2CCc2ccccc21.Cl` was tested, and the “scaled lipid accumulation score” value [2] was 1.02 (active).
In the case of `c1ccc(\C(\c2c3cccc2)=C\CCNC)c(C=C3)c1` [Norcyclobenzaprine], the “scaled lipid accumulation score” value is reported as 1.13 (active).
With `CNCCC=C1c2ccccc2CCc2ccccc21` [Nortriptyline] the “scaled lipid accumulation score” value [2] was 0.72.
With `OCc1ccccc1` the “scaled lipid accumulation score” value [2] was ≤ 0.
In the case of `CC(=O)N[C@@H](Cc1c[nH]c2ccccc12)C(N)=O` [Acetyltryptophanamide], the “scaled lipid accumulation score” value [2] is reported as ≤ 0.
For `COc1ccc2c(Oc3ccc(NC(=O)c4c(C)n(CC(C)(C)O)n(-c5ccccc5)c4=O)nc3)ccnc2c1`, the “scaled lipid accumulation score” value [3] was ≤ 0 and the “scaled lipid accumulation score” value [2] was ≤ 0.
`C[C@H](Cc1ccc(O)c(O)c1)[C@@H](C)Cc1ccc(O)c(O)c1` was tested, and the “scaled lipid accumulation score” value [2] was ≤ -0.055.
`COCCCN1CCC(NC(=O)c2cc(Cl)c(N)c3c2OCC3)CC1` [Prucalopride] was tested, and the “scaled lipid accumulation score” value [3] was ≤ 0 and the “scaled lipid accumulation score” value [2] was ≤ 0.
For `COCCCN1CCC(NC(=O)c2cc(Cl)c(N)c3c2OCC3)CC1` [Prucalopride Succinat], the “scaled lipid accumulation score” value [3] was 0.028 and the “scaled lipid accumulation score” value [2] was 0.03.
In the case of `CC1(C)O[C@H]2CC(=O)OC[C@]23[C@H]2CC[C@@]4(C)[C@H](c5ccoc5)OC(=O)[C@H]5O[C@]54[C@]2(C)C(=O)C[C@@H]13` [Limonin], the “scaled lipid accumulation score” value [3] is reported as ≤ 0 and the “scaled lipid accumulation score” value [2] is reported as 0.008.
For `O=C(O)CCC/C=C/C[C@@H]1[C@@H](CC[C@@H](O)CCc2ccccc2)[C@H](O)C[C@@H]1O` [5-trans Latanoprost (free acid)], the “scaled lipid accumulation score” value [1] was ≤ 0.
In the case of `O=C1O[C@H]([C@@H](O)CO)C([O-])=C1O.[Na+]` [Sodium ascorbate], the “scaled lipid accumulation score” value [3] is reported as ≤ 0 and the “scaled lipid accumulation score” value [2] is reported as ≤ -0.001.
For `CCCCC[C@H](O)/C=C/[C@H]1C(=O)C[C@H](O)[C@@H]1C/C=C\CCCC(=O)OCC(O)CO` (some centres not stated) [Prostaglandin D2-1-glyceryl ester], the “scaled lipid accumulation score” value [1] was ≤ 0.
For `CN1C(=O)C(Cc2c[nH]c3ccccc23)NC1=S` (configuration not stated) [Necrostatin-1], the “scaled lipid accumulation score” value (library stock concentration: 80 uM) was 0.008, the “scaled lipid accumulation score” value (library stock concentration: 400 uM) was ≤ 0 and the “scaled lipid accumulation score” value (library stock concentration: 2 mM) was ≤ 0. The “scaled lipid accumulation score” value [3] was ≤ -0.009 and ≤ 0 and the “scaled lipid accumulation score” value [2] was ≤ 0 and 0.03.
